According to PubChem BioAssay (NCI):
Compounds without any hit were thinned out: in the full panel of roughly 79,000, 15% have a hit. No stated cut-off is given here; in the data, active means growth inhibition above about 70%; inactive means the rest.

Tests used:
[1] = NCI Yeast Anticancer Drug Screen. Data for the rad50 strain (AID 155);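 further: 0% = growth of vehicle-only cultures of the same strain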; conditions: S. cerevisiae rad50 strain growth inhibition; at 50.0 µM; stronger effect = higher value
How it was run: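 DNA repair mutant yeast, compound exposure, growth read-out; inhibition is taken relative to vehicle.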

[2] = NCI Yeast Anticancer Drug Screen. Data for the mec2-1 strain (AID 157); conditions: S. cerevisiae mec2-1 strain, at 50.0 µM, stronger effect = higher value
How it was run: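 Growth inhibition is read against vehicle-treated controls after compound exposure of the mec2-1 yeast strain, which is defective in DNA damage repair or cell cycle control.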

[3] = NCI Yeast Anticancer Drug Screen. Data for the sgs1 mgt1 strain (AID 161);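 further: 0% = growth of cultures given vehicle only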; conditions: S. cerevisiae sgs1 mgt1 strain, at 50.0 µM, stronger effect = higher value
How it was run: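 Compounds are added to genetically altered yeast, and growth is compared with cultures given vehicle alone to give percent inhibition.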

[4] = NCI Yeast Anticancer Drug Screen. Data for the cln2 rad14 strain (AID 165);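 further: 0% = growth equal to vehicle treated cultures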; conditions: S. cerevisiae cln2 rad14 strain, at 50.0 µM, stronger effect = higher value
How it was run: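 Growth inhibition, relative to vehicle-treated controls, is the read-out. The test organism is a yeast strain with defined genetic alterations, cln2 rad14.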

[5] = NCI Yeast Anticancer Drug Screen. Data for the bub3 strain (AID 167); conditions: S. cerevisiae bub3 mutant strain, at 50.0 µM, stronger effect = higher value
How it was run: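 In this screen, a yeast mutant lacking normal mitotic checkpoint function is challenged with compound. Relative growth versus vehicle gives the inhibition value.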

[6] = NCI Yeast Anticancer Drug Screen. Data for the mlh1 rad18 strain (AID 175); conditions: S. cerevisiae mlh1 rad18 strain growth inhibition; at 50.0 µM; stronger effect = higher value
How it was run: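 Cells of a genetically altered yeast strain, deficient in DNA damage repair, were treated with compound. Their growth was then compared with that of vehicle-treated cultures to give inhibition.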

Measured: growth inhibition

CC(=N\N=C\c1ccccn1)/C(C)=N/N=C/c1ccccn1
inactive: [1] 7.8% | [2] 10.3% | [3] -4.4% | [4] 30.6% | [5] -14.2% | [6] -53.3%

O=C=NC(c1ccccc1)(c1ccccc1)c1ccccc1
inactive: [1] -4.25% | [2] -18.1% | [3] 1.65% | [4] 11.5% | [5] -5.5% | [6] 13.2%

COc1cc2c3cc1Oc1c(OC)c(OC)cc4c1C(Cc1ccc(O)c(c1)-c1cc(ccc1OC)CC3N(C)CC2)N(C)CC4 (stereo unspecified)
inactive: [1] -1.25% | [2] -6.75% | [3] -2.15% | [4] 0.5% | [5] 8.85% | [6] -13.7%

CCCCCCCCOC(=O)C12Oc3ccc(-c4ccc5c(c4O)C(O)=C4C(=O)CC(C)C(O)C4(C(=O)OCCCCCCCC)O5)c(O)c3C(O)=C1C(=O)CC(C)C2O (stereo unspecified)
inactive: [1] 16.4% | [2] 2.95% | [3] 11.4% | [4] 7.6% | [5] 33.6% | [6] -54.6%

Cc1ccc(-c2noc(C)n2)cc1
inactive: [1] -12.9% | [2] 13.2% | [3] -2.75% | [4] -14.2% | [5] 4% | [6] 9.2%

CCOc1cc2c(cc1O)C=C[C@@H]1[C@@H]2CC[C@]2(C)[C@@H](O)CC[C@@H]12
inactive: [1] 33.8% | [2] 2.15% | [3] 53.8% | [4] 26.7% | [5] 18.7% | [6] 25.7%

Cc1ccc(OCC2OC(n3cnc4nc(Cl)nc(Cl)c43)CC2Oc2ccc(C)cc2)cc1 (stereo unspecified)
inactive: [1] 36% | [2] 12.4% | [3] 50.5% | [4] 50.2% | [5] 57.6% | [6] 15.2%

CC1=C(/C=C/C(C)=C/C=C/C(C)=C/C(=O)Nc2ccc(O)cc2)C(C)(C)CCC1
inactive: [1] -28.4% | [2] 1.05% | [3] -2.3% | [4] 6.45% | [5] 12.2% | [6] -13.2%

COc1ccc2cc1Oc1ccc(cc1)C[C@@H]1c3cc(c(OC)cc3CCN1C)Oc1c(OC)c(OC)cc3c1[C@H](C2)N(C)CC3
inactive: [1] 22.1% | [2] -19.9% | [3] 6.25% | [4] 5.1% | [5] 9.4% | [6] -49.9%

Cc1cc(S(=O)(=O)O)c(NC(=O)c2oc3cc(O)ccc3c(=O)c2C)cc1Cl
inactive: [1] -9.4% | [2] -22.9% | [3] 3.9% | [4] 9.5% | [5] -8.35% | [6] 3.95%

COC(=O)C(=O)C(C(=O)C(=O)Nc1ccc(Cl)c(Cl)c1)c1nc2ccc(C(=O)c3ccccc3)cc2[nH]c1=O (stereo unspecified)
inactive: [1] 6.8% | [2] -9.65% | [3] -15.1% | [4] 5.95% | [5] -3.05% | [6] 4.95%

COc1ccc(/C=c2\[nH]c3nc(=O)c(N4CCOCC4)c(N)n3c2=O)cc1
inactive: [1] 0.9% | [2] -19.4% | [3] 1.6% | [4] -11.8% | [5] -26.1% | [6] -10.2%

COc1ccc(C)cc1NC(=S)C#N
inactive: [1] 12.6% | [2] -1.2% | [3] -0.15% | [4] -18.6% | [5] 1.3% | [6] -44.9%

COC(=O)C(=O)C(C(=O)C(=O)Nc1nc2ccc(C)cc2s1)c1nc2ccc([N+](=O)[O-])cc2[nH]c1=O (stereo unspecified)
inactive: [1] 56.1% | [2] 15.4% | [3] 22.1% | [4] -30.6% | [5] 26.1% | [6] 20.2%

NC(Cc1ccc(S(=O)(=O)O)cc1)C(=O)NC(Cc1ccc(S(=O)(=O)O)cc1)C(=O)NC(Cc1ccc(S(=O)(=O)O)cc1)C(=O)NC(Cc1ccc(S(=O)(=O)O)cc1)C(=O)O (stereo unspecified)
inactive: [1] -6.5% | [2] 5.65% | [3] 5.2% | [4] -2.3% | [5] 5.85% | [6] 8.85%

CCCCCCSC[C@H](OC(C)=O)[C@@H](OC(C)=O)[C@@H](OC(C)=O)[C@@H](COC(C)=O)OC(C)=O
inactive: [1] -7% | [2] -14.8% | [3] 2.65% | [4] -2.95% | [5] 9% | [6] -5.35%
